# Data: PubChem BioAssay (Tox21)
# Values without a mark were called inactive. Activity calls are given as the source filed them. Calls come from the whole dose curve; as a rule, active = well fitted curve in the direction sought with a large enough effect in the repeat runs; inconclusive = weak or mixed curves; inactive = flat fitted curve, though single readings scatter.
# Test: qHTS assay to test for compound auto fluorescence at 460 nm (blue) in HepG2 cell free culture (AID 720685)
# Conditions: Cell-free culture medium, blue autofluorescence 405/460 nm; series mostly up to 46 µM; fluorescence, % of fluorescent control: at the top concentration
# Source text: U.S. Tox21 Program National Center for Advancing Translational Sciences [NCATS] NIH Chemical Genomics Center [NCGC] U.S. Environmental Protection Agency [EPA] National Institutes of Environmental Health Sciences [NIEHS] National Toxicology Program [NTP] U.S. Food and Drug Administration [FDA] Tox21 Assay Overview: Compound auto fluorescence often interferes with screening of the compound library against various biological targets and signaling pathways. Some of these compounds may have fluorophoric properties. Such properties may interfere with the assay outputs resulting in false positives and/or negatives. To decrease such complications and ensure the compound activities are relevant in terms of biological response, the Tox21 10K compound library was screened for auto fluorescence. From the fluorophores used as reporter signals in our screening assays, the auto fluorescence equivalencies of compounds against three fluorophores have been evaluated: Triamterene, Fluorescein and Rose Bengal sodium for blue, green and red fluorescence, respectively. The fluorescence intensities were measured using Excitation/Emission wavelengths at 405/460nm, 485/535nm and 540/590nm for blue, green and red labels, respectively. This assay includes the blue fluorescence data.
# Tox21 Assay Protocol Summary: 5 uL of culture medium (MEM containing 10% FBS) per well was dispensed into black wall/clear bottom 1536-well plates using a Multidrop Combi Dispenser (ThermoFisher Scientific, Waltham, MA). After 23 nL compound or DMSO vehicle was transferred into assay plate by a pintool work station (Kalypsys, San Diego, CA), fluorescence intensities in the assay plates were measured by an Envision (PerkinElmer, Shelton, CT) plate reader using three labels for measuring blue, green and red fluorescence at […] 460, 535 and 590nm respectively.
# % is set by controls: 0 for no effect and ±100 for the full control effect.
Structure (SMILES),"fluorescence, % of fluorescent control",outcome
CCCN(CCC)CCc1cccc2c1CC(=O)N2,0.0389%,
COCCc1ccc(OCC(O)CNC(C)C)cc1 (stereo not given),,inactive
c1ccc([C@H]2CN3CCSC3=N2)cc1,0.0982%,
Cc1cc2c(cc1S(N)(=O)=O)S(=O)(=O)CCC2,-0.0531% [at 18.6 µM],
NS(=O)(=O)c1cc(C(=O)O)cc(N2CCCC2)c1Oc1ccccc1,0.354% [at 18.6 µM],
Cc1cc(O)cc2c1O[C@](C)(CCC[C@H](C)CCC[C@H](C)CCCC(C)C)CC2,,inactive
C[C@H]1C[C@@H](O)CC(C)(C)C1,0.0073% [at 91.3 µM],
O=c1cc(CO)occ1O,,inactive
CCC(=O)OC(C)c1ccccc1 (stereo not given),-0.0492% [at 91.3 µM],
NS(=O)(=O)c1ccc(C(=O)O)cc1,0.067%,
CCCCCCCCCCCCN(CCCCCCCCCCCC)CCCCCCCCCCCC,-0.0775% [at 91.3 µM],
CCO/C([O-])=N/c1c[n+](N2CCOCC2)no1,-0.004% [at 18.6 µM],
CN(C)CCCSc1ccccc1NC(=O)/C=C/c1ccccc1,-0.0459%,
COC(=O)c1c(Cl)c(Cl)c(C(=O)OC)c(Cl)c1Cl,,inactive
C[C@@H]1CCN(C(=O)[C@H](CCCN=C(N)N)NS(=O)(=O)c2cccc3c2NC[C@H](C)C3)[C@@H](C(=O)O)C1,0.106%,
CCOC(=O)[C@H](CCc1ccccc1)N[C@@H](C)C(=O)N1[C@H](C(=O)O)C[C@@H]2CCC[C@@H]21,-0.0368%,
COc1c(N2C[C@@H]3CCCN[C@@H]3C2)c(F)cc2c(=O)c(C(=O)O)cn(C3CC3)c12,,inactive
CC1(C)CO[C@@H](CC(=O)O)CN1,-0.0767%,
CC(C)(C)c1nnc(NS(=O)(=O)c2ccccc2)s1,0.0023%,
NCCCNCCSP(=O)(O)O,-0.0451%,

Structure (SMILES),"fluorescence, % of fluorescent control",outcome
O=c1cc(-c2ccccc2)oc2ccccc12,,inactive
O=[N+]([O-])c1ccc(F)cc1F,-0.109% [at 91.3 µM],
N[C@H](C(=O)O)c1ccc(O)cc1,-0.0494%,
N#Cc1ccc(C2CCCc3cncn32)cc1 (stereo not given),0.2%,
COc1cc(C(=O)N2CCCCCCC2)cc(OC)c1OC,-0.0249%,
CCCCOCCOCCOCc1cc2c(cc1CCC)OCO2,,inactive
NC(=O)COCCN1CCN(C(c2ccccc2)c2ccc(Cl)cc2)CC1 (stereo not given),-0.0128%,
CCN1CCC[C@H]1CNC(=O)c1c(O)c(Cl)cc(Cl)c1OC,0.0294%,
CCSC(=O)N(CC(C)C)CC(C)C,0.0119% [at 91.3 µM],
O=C(O)CCCl,-0.0705% [at 95.7 µM],
O=c1[nH]c(=O)n([C@H]2C[C@H](O)[C@@H](CO)O2)cc1I,-0.116% [at 18.6 µM],
CN1CCCC1,-0.0917% [at 91.3 µM],
CCCCC(CC)COC(=O)c1ccccc1O (stereo not given),0.0868%,
c1ccc(CC2=NCCN2)cc1,-0.101% [at 18.6 µM],
CCCc1cc(C(N)=S)ccn1,0.0715%,
CC[N+](C)(C)c1cccc(O)c1,-0.0066% [at 18.6 µM],
CC/C=C\CC/C=C/C(OCC)OCC,-0.004% [at 91.3 µM],
CCCCCOC(=O)CCCCC,0.0101% [at 91.3 µM],
CC(=O)OCC(=O)[C@@]1(O)CC[C@H]2[C@@H]3CCC4=CC(=O)CC[C@]4(C)[C@H]3C(=O)C[C@@]21C,-0.12%,
COc1ccc(CCN(C)CCCC(C#N)(c2cc(OC)c(OC)c(OC)c2)C(C)C)cc1OC (stereo not given),-0.0196%,
